# Test results from paper PMC8384837, “Expanding the binding specificity for RNA recognition by a PUF domain”.
# Numbering of substitutions follows the chain as printed.
# Assays:
# Assay in all cases: yeast three-hybrid, YBZ-1, SC-Leu-His + 0.5 mM 3-AT, 4 days
# Conditions in all cases: tags: N-Gal4 AD-HA kept; label: inside an RPR1-promoter hybrid RNA with tandem MS2 sites; ssRNA
# [1] = molecular target: PUM1 PUF domain R5-RNG (Homo sapiens, UniProt Q14671 828-1176, C1007R;R1008N;Q1011G)
# How it was run: (§1)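 A centromeric plasmid in strain YBZ-1 co-expressed Pumilio-1 PUF domain libraries, randomized at the three base-contacting residues of each repeat, with matching RNA elements; the strain carries a LexA–MS2 coat fusion and a HIS3 reporter. After four days on SC-Leu (input) or SC-Leu-His + 0.5 mM 3-AT (selection), the repeat regions were PCR-amplified and Illumina-sequenced. The interaction score is the log change in variant frequency from input to selection, using log2 and a pseudocount of 1 where absent.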
# [2] = molecular target: PUM1 PUF domain R5-LYG (Homo sapiens, UniProt Q14671 828-1176, C1007L;R1008Y;Q1011G)
# How it was run: as §1
# [3] = molecular target: T1, PUM1 PUF domain R6-LYV (Homo sapiens, UniProt Q14671 828-1176, N1043L;Q1047V)
# T1 sequence: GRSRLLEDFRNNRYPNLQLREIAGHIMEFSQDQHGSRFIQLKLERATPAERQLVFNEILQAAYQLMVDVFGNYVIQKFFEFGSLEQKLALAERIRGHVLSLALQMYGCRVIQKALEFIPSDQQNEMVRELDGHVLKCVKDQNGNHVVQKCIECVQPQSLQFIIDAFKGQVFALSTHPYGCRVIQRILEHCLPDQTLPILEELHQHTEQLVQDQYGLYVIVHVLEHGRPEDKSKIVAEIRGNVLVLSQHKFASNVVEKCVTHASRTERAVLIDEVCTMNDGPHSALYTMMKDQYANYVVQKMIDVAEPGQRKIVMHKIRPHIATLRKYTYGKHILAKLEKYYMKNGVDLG
# How it was run: as §1
# [4] = molecular target: PUM1 PUF domain R8-KFA (Homo sapiens, UniProt Q14671 828-1176, N1122K;Y1123F;Q1126A)
# How it was run: as §1
# [5] = molecular target: T2, PUM1 PUF domain R6-CWR (Homo sapiens, UniProt Q14671 828-1176, N1043C;Y1044W;Q1047R)
# T2 sequence: T1 sequence with L216C, Y217W, V220R
# How it was run: as §1
# [6] = molecular target: PUM1 PUF domain R3-IFV (Homo sapiens, UniProt Q14671 828-1176, C935I;R936F;Q939V)
# How it was run: as §1
# [7] = molecular target: PUM1 PUF domain R3-DHV (Homo sapiens, UniProt Q14671 828-1176, C935D;R936H;Q939V)
# How it was run: as §1
# [8] = molecular target: PUM1 PUF domain R7-KWK (Homo sapiens, UniProt Q14671 828-1176, S1079K;N1080W;E1083K)
# How it was run: as §1
# [9] = molecular target: PUM1 PUF domain R7-RSR (Homo sapiens, UniProt Q14671 828-1176, S1079R;N1080S;E1083R)
# How it was run: as §1
# [10] = molecular target: PUM1 PUF domain R1-KVS (Homo sapiens, UniProt Q14671 828-1176, S863K;R864V;Q867S)
# How it was run: as §1
# [11] = molecular target: PUM1 PUF domain R5-WHC (Homo sapiens, UniProt Q14671 828-1176, C1007W;R1008H;Q1011C)
# How it was run: as §1
# [12] = molecular target: PUM1 PUF domain R5-FHT (Homo sapiens, UniProt Q14671 828-1176, C1007F;R1008H;Q1011T)
# How it was run: as §1
# [13] = molecular target: PUM1 PUF domain R3-RSW (Homo sapiens, UniProt Q14671 828-1176, C935R;R936S;Q939W)
# How it was run: as §1
# [14] = molecular target: PUM1 PUF domain R3-TFG (Homo sapiens, UniProt Q14671 828-1176, C935T;R936F;Q939G)
# How it was run: as §1
# [15] = molecular target: PUM1 PUF domain R3-LFT (Homo sapiens, UniProt Q14671 828-1176, C935L;R936F;Q939T)
# How it was run: as §1
# [16] = molecular target: PUM1 PUF domain R2-AYW (Homo sapiens, UniProt Q14671 828-1176, N899A;Q903W)
# How it was run: as §1
# [17] = molecular target: PUM1 PUF domain R3-VSK (Homo sapiens, UniProt Q14671 828-1176, C935V;R936S;Q939K)
# How it was run: as §1
# [18] = molecular target: PUM1 PUF domain R3-RTI (Homo sapiens, UniProt Q14671 828-1176, C935R;R936T;Q939I)
# How it was run: as §1
# [19] = molecular target: PUM1 PUF domain R5-EAE (Homo sapiens, UniProt Q14671 828-1176, C1007E;R1008A;Q1011E)
# How it was run: as §1
# [20] = molecular target: PUM1 PUF domain R5-WHY (Homo sapiens, UniProt Q14671 828-1176, C1007W;R1008H;Q1011Y)
# How it was run: as §1
sequence,measurement,setting,value
GGCUAGAACUAGUGGAUCCCCCGGCGCCCGGCGGCUCGAGCCCGGGUAAGUGUUAAUAGUCUGCAUGCCGCCGGGCGCCAUGCCUGCAGGUCGACUCUAGAAAACAUG,binding signal,[1],4.63 log2 enrichment (interaction score)
same,binding signal,[2],2.42 log2 enrichment (interaction score)
GGCUAGAACUAGUGGAUCCCCCGGCGCCCGGCGGCUCGAGCCCGGGUAAGUGUAAAUAGUCUGCAUGCCGCCGGGCGCCAUGCCUGCAGGUCGACUCUAGAAAACAUG,binding signal,[3],2.81 log2 enrichment (interaction score)
same,binding signal,[4],4.75 log2 enrichment (interaction score)
same,binding signal,[2],3.46 log2 enrichment (interaction score)
same,binding signal,[5],5.42 log2 enrichment (interaction score)
same,binding signal,[6],4.8 log2 enrichment (interaction score)
same,binding signal,[7],4.2 log2 enrichment (interaction score)
GGCUAGAACUAGUGGAUCCCCCGGCGCCCGGCGGCUCGAGCCCGGGUAAGUCUAAAUAGUCUGCAUGCCGCCGGGCGCCAUGCCUGCAGGUCGACUCUAGAAAACAUG,binding signal,[8],2.57 log2 enrichment (interaction score)
same,binding signal,[9],3.42 log2 enrichment (interaction score)
GGCUAGAACUAGUGGAUCCCCCGGCGCCCGGCGGCUCGAGCCCGGGUAAGUGUAAAUCGUCUGCAUGCCGCCGGGCGCCAUGCCUGCAGGUCGACUCUAGAAAACAUG,binding signal,[10],5.01 log2 enrichment (interaction score)
GGCUAGAACUAGUGGAUCCCCCGGCGCCCGGCGGCUCGAGCCCGGGUAAGUGUCAAUAGUCUGCAUGCCGCCGGGCGCCAUGCCUGCAGGUCGACUCUAGAAAACAUG,binding signal,[1],2.64 log2 enrichment (interaction score)
same,binding signal,[11],3.6 log2 enrichment (interaction score)
same,binding signal,[12],2.81 log2 enrichment (interaction score)
GGCUAGAACUAGUGGAUCCCCCGGCGCCCGGCGGCUCGAGCCCGGGUAAGUGUAAGUAGUCUGCAUGCCGCCGGGCGCCAUGCCUGCAGGUCGACUCUAGAAAACAUG,binding signal,[13],0.87 log2 enrichment (interaction score)
same,binding signal,[14],2.15 log2 enrichment (interaction score)
same,binding signal,[15],6.89 log2 enrichment (interaction score)
same,binding signal,[6],3.32 log2 enrichment (interaction score)
same,binding signal,[7],1.77 log2 enrichment (interaction score)
GGCUAGAACUAGUGGAUCCCCCGGCGCCCGGCGGCUCGAGCCCGGGUAAGUUUAAAUAGUCUGCAUGCCGCCGGGCGCCAUGCCUGCAGGUCGACUCUAGAAAACAUG,binding signal,[9],4.84 log2 enrichment (interaction score)
GGCUAGAACUAGUGGAUCCCCCGGCGCCCGGCGGCUCGAGCCCGGGUAAGUAUAAAUAGUCUGCAUGCCGCCGGGCGCCAUGCCUGCAGGUCGACUCUAGAAAACAUG,binding signal,[8],2.56 log2 enrichment (interaction score)
GGCUAGAACUAGUGGAUCCCCCGGCGCCCGGCGGCUCGAGCCCGGGUAAGUGUAAAAAGUCUGCAUGCCGCCGGGCGCCAUGCCUGCAGGUCGACUCUAGAAAACAUG,binding signal,[16],3.05 log2 enrichment (interaction score)
GGCUAGAACUAGUGGAUCCCCCGGCGCCCGGCGGCUCGAGCCCGGGUAAGUGUAAUUAGUCUGCAUGCCGCCGGGCGCCAUGCCUGCAGGUCGACUCUAGAAAACAUG,binding signal,[13],3.81 log2 enrichment (interaction score)
same,binding signal,[14],2.64 log2 enrichment (interaction score)
same,binding signal,[17],3.36 log2 enrichment (interaction score)
same,binding signal,[18],3.21 log2 enrichment (interaction score)
same,binding signal,[15],5.16 log2 enrichment (interaction score)
same,binding signal,[6],4.5 log2 enrichment (interaction score)
GGCUAGAACUAGUGGAUCCCCCGGCGCCCGGCGGCUCGAGCCCGGGUAAGUGUAAAUUGUCUGCAUGCCGCCGGGCGCCAUGCCUGCAGGUCGACUCUAGAAAACAUG,binding signal,[10],4.64 log2 enrichment (interaction score)
GGCUAGAACUAGUGGAUCCCCCGGCGCCCGGCGGCUCGAGCCCGGGUAAGUGUAACUAGUCUGCAUGCCGCCGGGCGCCAUGCCUGCAGGUCGACUCUAGAAAACAUG,binding signal,[14],0.95 log2 enrichment (interaction score)
GGCUAGAACUAGUGGAUCCCCCGGCGCCCGGCGGCUCGAGCCCGGGUAAGCGUAAAUAGUCUGCAUGCCGCCGGGCGCCAUGCCUGCAGGUCGACUCUAGAAAACAUG,binding signal,[4],6.97 log2 enrichment (interaction score)
GGCUAGAACUAGUGGAUCCCCCGGCGCCCGGCGGCUCGAGCCCGGGUAAGUGUGAAUAGUCUGCAUGCCGCCGGGCGCCAUGCCUGCAGGUCGACUCUAGAAAACAUG,binding signal,[19],3.11 log2 enrichment (interaction score)
same,binding signal,[20],5.78 log2 enrichment (interaction score)
